Bioassay records deposited in PubChem BioAssay by National Center for Advancing Translational Sciences (NCATS).
TRPML1 inh – qHTS for Inhibitors of the Human Mucolipin Transient Receptor Potential 1 (TRPML1); Mucolipin-1 (Homo sapiens), Q9GZU1; TRPML1-inducible cells, Ca2+ dye fluorescence, FDSS; stronger effect = lower value; inhibition of EC80 agonist-evoked calcium signal; activity change, negative = inhibition, % (test concentration not listed); 390,000 tested, 0.02% active; AID 624415, 2012; in the data active = activity change below about -50%; inconclusive = between about -30% and that limit;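 note: stimulus is agonist 54-4 at its EC80 concentration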
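Calcium fluorescence in TRPML1-DL cells induced overnight with Tet: a 110 s read after compound pin addition, then a 110 s antagonist read after challenge with 54-4 at 4 uM final (EC80).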
TRHR agonist-1 – qHTS for Small Molecule Agonists and Allosteric Enhancers of Human TRH Receptor: Primary Screen for Agonists; AID 493084, 2011; 360,000 tested, 0.18% active; TRHR cells, calcium flux fluo-8, FDSS agonist mode; Thyrotropin-releasing hormone receptor (Homo sapiens), P34981; activation, % at 2 µM; in the data active = activation above about 30%
Target sequence (P34981 whole entry, looked up): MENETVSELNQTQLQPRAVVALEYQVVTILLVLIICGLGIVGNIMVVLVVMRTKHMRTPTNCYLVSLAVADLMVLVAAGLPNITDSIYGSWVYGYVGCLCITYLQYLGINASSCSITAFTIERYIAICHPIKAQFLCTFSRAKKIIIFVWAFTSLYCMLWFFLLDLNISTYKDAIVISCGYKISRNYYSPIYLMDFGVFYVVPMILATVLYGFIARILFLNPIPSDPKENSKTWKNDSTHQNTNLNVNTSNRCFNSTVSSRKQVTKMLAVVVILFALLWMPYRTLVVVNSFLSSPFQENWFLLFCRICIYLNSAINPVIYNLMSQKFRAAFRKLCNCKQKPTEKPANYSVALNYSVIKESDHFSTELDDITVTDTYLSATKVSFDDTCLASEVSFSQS
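TRHR-expressing cells, plated overnight in medium with 10% serum, were loaded with fluo-8 calcium dye at room temperature. After a 10 s baseline, library compound was pin-added and calcium release was recorded kinetically (ex 480/em 530) as agonist response.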
TRHR enhancer-1 – qHTS for Small Molecule Agonists and Allosteric Enhancers of Human TRH Receptor: Primary Screen for Enhancers | AID 493056, 2011 | Thyrotropin-releasing hormone receptor (Homo sapiens), P34981 | enhancement, % at 2 µM | TRHR cells, fluo-8 calcium fluorescence, EC20 TRH enhancement | 360,000 tested, 0.66% active; in the data active = enhancement above about 30%
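Enhancer read-out: after compound pinning and an initial kinetic agonist-mode read, an EC20 of TRH (10 nM final) was injected and fluo-8 calcium signal (Ex 480/Em 530) followed at 1 s/cycle for 100 cycles in TRHR-expressing cells.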
Glioma ERSR ind – qHTS for Inducers of the Endoplasmic Reticulum Stress Response (ERSR) in Human Glioma: qHTS. U87-MG GRP78 promoter luciferase reporter, 16 h. AID 602332, 2012. Potency, µM, hits mostly activators. 420,000 tested, 0.02% active; note: series mostly up to about 76 µM; nearly all actives have a fitted effect of over 35% in size
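ERSR induction read as luciferase luminescence (Bright-Glo, 10 min at room temperature) in stably transfected human U87-MG glioma cells exposed to compounds for 16 h, using GRP78 as sensor.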
TRPML1 agonist – qHTS for Agonists of the Human Mucolipin Transient Receptor Potential 1 (TRPML1) | Mucolipin-1 (Homo sapiens), Q9GZU1 | TRPML1-expressing cells, Ca2+ dye fluorescence, FDSS | activation, % (test concentration not listed) | 410,000 tested, 0.12% active; in the data active = activation above about 50%; inconclusive = mostly about 30% to 49%
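Calcium fluorescence on an FDSS kinetic reader gave the read-out. Tet-induced TRPML1-DL cells were plated overnight, dye-loaded (Ca8 with quencher, 45-90 min, room temperature, dark), then read 110 s after compound addition, and again 110 s after 4uM final 54-4 (EC80).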
TRHR enhancer-2 – qHTS for Small Molecule Agonists and Allosteric Enhancers of Human TRH Receptor: Confirmation Screen for Enhancers | shares compounds with TRHR enhancer-1 | TRH receptor cell assay, enhancer confirmation qHTS | activity change, negative = inhibition, % at 46.1 µM | 970 tested, under 10 active | AID 493076, 2011;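 note: compound effect scored on response to added TRH at EC20 of 10 nM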
TRHR agonist-2 – qHTS for Small Molecule Agonists and Allosteric Enhancers of Human TRH Receptor: Confirmation Screen for Agonists; shares compounds with TRHR enhancer-1; TRHR-expressing cells, agonist activation read-out; Potency, µM (titrated, usually from 46.1 µM), most hits filed as activators; 970 tested, 8% active; AID 493078, 2011; note: nearly all actives have a fitted effect of over 75% in size
Numbers stand for hits; 0 = inactive; ? = inconclusive; - = not tested or not shown; ! = not active in a repeat. In the library only some 0.8% were active in any assay of this set; here they are far more common. Unless noted, calls come from the whole dose curve; as a rule, active = well fitted curve in the direction sought with a large enough effect; inconclusive = small, poorly fitted or top-dose-only effect, or another doubt; inactive = no such curve, though single readings can be large; an effect the other way counts as inactive or inconclusive.

SMILES	TRPML1 inh	TRHR agonist-1	TRHR enhancer-1	Glioma ERSR ind	TRPML1 agonist	others
CCNC(C)Cc1ccc2c(c1)OCO2 (configuration not stated)	-	-	-	0	-
O=C1NC(=O)N(c2ccc3c(c2)OCO3)C(=O)/C1=C/c1ccc(N2CCCC2)o1	0	0	0	0	0
C=CCn1c(O)c(C=Nc2ccc(OC)cc2C)c(=O)[nH]c1=O	0	0	0	0	0	TRHR enhancer-2=0;TRHR agonist-2=0
CN1/C(=C\C=C\C2=[N+](C)c3ccc4ccccc4c3C2(C)C)C(C)(C)c2ccccc21	-	0	0	-	-
COc1cc(CC(C)N)cc2c1OCO2 (configuration not stated)	-	-	-	0	-
COc1ccc(-n2c(-c3ccccc3Br)nc3ccccc3c2=O)cc1	0	0	47.8	0	0	TRHR enhancer-2=0;TRHR agonist-2=0
COc1ccc2[nH]cc(CCN)c2c1	-	0	31.1	0	-
CC(C)[C@@]1(NC(=O)[C@H]2C[C@H]3c4cccc5[nH]cc(c45)C[C@@H]3N(C)C2)O[C@]2(O)[C@H]3CCCN3C(=O)CN2C1=O (tested in a mixture with another compound)	-	-	-	0	-
Cc1ccc(/C=C2\C(=O)NC(=O)N(CCc3ccc(F)cc3)C2=O)o1	0	0	36.6	0	0
COc1ccc(N=Cc2c(O)n(-c3ccc(C)cc3)c(=O)[nH]c2=O)cc1	0	0	51.1	0	0	TRHR enhancer-2=?;TRHR agonist-2=0
C=CCC1(C(C)CCC)C(=O)NC(=O)NC1=O (configuration not stated)	-	-	-	0	-
Cc1ccc(N2C(=O)CC(=O)NC2=O)c(C)c1	0	0	109.2	0	0	TRHR enhancer-2=0;TRHR agonist-2=0
C[C@H]1O[C@@H](O[C@H]2[C@@H](O)C[C@@H](O[C@H]3[C@@H](O)C[C@H](O[C@H]4CC[C@@]5(C)[C@H](CC[C@@H]6[C@@H]5CC[C@]5(C)[C@@H](C7=CC(=O)OC7)CC[C@]65O)C4)O[C@@H]3C)O[C@@H]2C)C[C@H](O)[C@@H]1O	-	-	-	0	0
CC(=O)OC1CC(OC2C(O)CC(OC3C(O)CC(O[C@H]4CC[C@]5(C)C6CC[C@]7(C)[C@@H](C8=CC(=O)OC8)[C@@H](O)C[C@]7(O)[C@@H]6CC[C@@H]5C4)OC3C)OC2C)OC(C)C1OC1OC(CO)C(O)C(O)C1O (some centres not stated)	-	-	-	0	-
COc1ccc(-n2c(-c3ccccc3F)nc3ccccc3c2=O)cc1	0	-	-	0	0
O=C(Oc1c(Cl)cc(Cl)c2ccccc12)N1CCCCC1	0	0	0	0	68.0
COc1ccccc1CCNCc1ccc(OC)c(OC)c1OC	0	0	39.0	0	0
COc1ccc(CCn2c(O)c(C=Nc3ccc(F)cc3)c(=O)[nH]c2=O)cc1OC	0	0	37.7	0	0
O=C(Nc1ccc(OC(=O)N2CCCCC2)cc1)N1CCOCC1	0	0	0	0	0
COc1cc(CC(C)N)c(OC)cc1Br (configuration not stated)	-	-	-	0	-
Cc1ccccc1-n1c(/C=C/c2ccc(N(C)C)cc2)nc2ccccc2c1=O	0	92.8	0	0	?
CCOc1ccc(N2C(=O)NC(=O)/C(=C\c3ccc(N4CCCCC4)o3)C2=O)cc1	0	31.3	0	0	0	TRHR enhancer-2=0;TRHR agonist-2=23.1µM
CCCCCCCCCOc1ccc2[nH]cc(CCN)c2c1	-	0	0	0	-
CN(C)c1ccc(/C=C/[N+](=O)[O-])cc1	0	31.4	0	0	?
O=S(=O)(c1ccccc1)N1CCN2CCCC2C1 (configuration not stated)	0	0	56.5	0	0	TRHR enhancer-2=0;TRHR agonist-2=0
SMILES	TRPML1 inh	TRHR agonist-1	TRHR enhancer-1	Glioma ERSR ind	TRPML1 agonist	others
COc1cc(CCN)c(OC)cc1Br	-	-	-	0	-
C/C=C(/C)C(=O)O[C@H]1C(C)=C2[C@H]([C@@H]1OC(=O)CCCCCCC)[C@@](C)(OC(C)=O)C[C@H](OC(=O)CCC)[C@@]1(O)[C@H]2OC(=O)[C@@]1(C)O	-	-	-	0.0165µM!	-
Cc1cc(OC(=O)N(C)C)nc2c1c(C)nn2C	0	0	40.3	0	0
Cc1ccccc1-n1c(/C=C/c2c(C)[nH]c3ccccc23)nc2ccccc2c1=O	0	0	0	0	0
CN1CCN(c2ccc(S(C)(=O)=O)cc2[N+](=O)[O-])CC1	0	0	0	0	0
CC(C)Oc1cccc(NC(=O)c2ccccc2C(F)(F)F)c1	-	-	-	0	-
COc1ccc(CNCCc2c[nH]c3ccccc23)c(OC)c1OC	0	0	0	0	0
Oc1ccc2c3c1OC1C(O)C=CC4[C@@H](C2)NCC[C@]314 (some centres not stated)	-	-	-	0	-
S=C(SSC(=S)N1CCCCC1)N1CCCCC1	-	-	-	0	-
CCCCn1c(O)c(C(C)=NCCc2c[nH]c3ccccc23)c(=O)[nH]c1=O	0	0	0	0	0
CCN1/C(=C/C=C/C2=[N+](CC)c3ccccc3C2(C)C)C(C)(C)c2ccccc21	0	-	-	0	75.6
C#C[C@]1(OC(=O)CCCCCC)CC[C@H]2C3CCC4=CC(=O)CC[C@@H]4[C@H]3CC[C@@]21C (some centres not stated)	-	-	-	0	-
C[C@H]1[C@@H]2Cc3ccc(O)cc3[C@]1(C)CCN2C	-	-	-	0	-
CCNC(=O)[C@H]1O[C@@H](n2cnc3c(N)ncnc32)[C@H](O)[C@@H]1O	0	0	44.7	0	0	TRHR enhancer-2=?;TRHR agonist-2=0
COCc1cc(OC(=O)N(C)C)nc2c1c(C)nn2C	0	0	0	0	0
O=C(/C=C/c1c[nH]c2ccccc12)c1c(O)n(CCc2ccccc2)c(=O)[nH]c1=O	0	39.8	46.6	0	0
CN1CCN(c2ccc(S(=O)(=O)C(F)(F)F)cc2[N+](=O)[O-])CC1	0	0	43.1	0	0	TRHR enhancer-2=0;TRHR agonist-2=0
CCNC(=O)[C@@H]1O[C@@H](n2cnc3c(N)ncnc32)[C@H](O)[C@H]1O	-	-	-	0	-
CCN(CC)c1ccc(/C=N/c2sc3c(c2C#N)C2CCN3CC2)c(O)c1	0	52.3	0	0	?
O=C(Cn1cc(C(=O)c2ccccc2)c2ccccc21)NCc1ccco1	0	0	56.2	0	0	TRHR enhancer-2=0;TRHR agonist-2=0
[Hg+][c]1ccccc1	-	-	-	0	0
